We go through 25 compounds from PubChem BioAssay (NCATS).

The target of assay [1] is Cytochrome P450 3A4 (Homo sapiens) (UniProt P08684). In words: qHTS Assay for Inhibitors and Substrates of Cytochrome P450 3A4 (AID 884). Further: nearly all actives have a fitted effect of over 50% in size. Further: potency means the concentration at half of the fitted maximal effect. On activity change, negative = inhibition: on the % scale 0 is the no-effect control and ±100 the full control effect. Put shortly:
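20 nM human CYP3A4 with 25 uM Luciferin-PPXE (at KM) in 200 mM KPO4, preincubated 10 min with compound; NADPH regeneration started a 60 min RT reaction. Luciferin detected by luminescence, normalized to 57 uM ketoconazole as full inhibition.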

The nature of assay [2]: Confirmation and Secondary Assay for Modulators of Hemoglobin Beta Chain Splicing at IVS2 654 locus (AID 910).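 Further: HeLa cells stably carrying EGFP split by mutant beta-globin IVS2-654 intron; per-well total GFP intensity by laser scanning cytometry after 2-day treatment; % of control where 0% means no effect.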 The essentials: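 Readout: per-well total peak green fluorescence (488 nm ex, 500–520 nm em) from objects 5–250 µm, reflecting correct splicing of an EGFP-654 reporter. Compounds were applied for 2 days at 37 °C to overnight-plated HeLa EGFP-654 cells; controls were DMSO and 500 nM IVS2-654 PNA.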

Assay [3] can be described thus: Confirmation and Secondary Assay for Modulators of Hemoglobin Beta Chain Splicing at IVS2 705 locus (AID 930).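 Further: HeLa cells stably expressing the EGFP-705 splicing reporter; GFP fluorescence per well restored by corrected splicing of the IVS2-705 intron in EGFP; % of control where 0% means no effect.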 Put shortly: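 Secondary splice-site specificity test uses HeLa expressing CMV-driven EGFP interrupted by IVS2-705; cells were treated 2 days at 37C with 500 nM antisense PNA as positive control.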
A short description of assay [4]: qHTS Assay for Lipid Storage Modulators (AID 1519; calls by dose curve; on activity change, negative = inhibition: on the % scale 0 is the no-effect control and ±100 the full control effect). The settings on record: Drosophila S3 cells, BODIPY lipid droplet/cell ratio, laser cytometry, cells loaded with oleic acid; for activity change, negative = inhibition: at 57.5 µM (top of the series). The essentials:
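Cells seeded at 5,000 per well were treated with compounds over a concentration series and loaded with oleic acid (400 uM, as added). Lipid droplet fluorescence (488 nm excitation, 500-530 nm channel) was read by laser-scanning cytometry and normalized to 20 uM Triacsin C.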

For assay [5], the target named is Ubiquitin carboxyl-terminal hydrolase 1 (Homo sapiens) (UniProt O94782). Nature of the assay: Inhibitors of USP1/UAF1: Pilot qHTS (AID 504865).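 Further: rhodamine fluorescence freed from ubiquitin-rhodamine substrate followed over time; top concentration of the series differs between compounds; on the % scale 0 is the no-effect control and ±100 the full control effect; nearly all actives have a fitted effect of over 35% in size.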 The essentials: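 USP1/UAF1 complex (1nM) preincubated with compound 15 min at room temperature, then Ub-Rho substrate (150nM final) added. Fluorescence read kinetically at 480/540 nm, 6 reads every 60 seconds. Buffer: 50mM HEPES pH 7.8, 0.5mM EDTA, 0.1 mg/ml BSA, 1mM TCEP, 0.01% Tween-20.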
Ubiquitin carboxyl-terminal hydrolase 1 (Homo sapiens), sequence (O94782 whole entry, looked up): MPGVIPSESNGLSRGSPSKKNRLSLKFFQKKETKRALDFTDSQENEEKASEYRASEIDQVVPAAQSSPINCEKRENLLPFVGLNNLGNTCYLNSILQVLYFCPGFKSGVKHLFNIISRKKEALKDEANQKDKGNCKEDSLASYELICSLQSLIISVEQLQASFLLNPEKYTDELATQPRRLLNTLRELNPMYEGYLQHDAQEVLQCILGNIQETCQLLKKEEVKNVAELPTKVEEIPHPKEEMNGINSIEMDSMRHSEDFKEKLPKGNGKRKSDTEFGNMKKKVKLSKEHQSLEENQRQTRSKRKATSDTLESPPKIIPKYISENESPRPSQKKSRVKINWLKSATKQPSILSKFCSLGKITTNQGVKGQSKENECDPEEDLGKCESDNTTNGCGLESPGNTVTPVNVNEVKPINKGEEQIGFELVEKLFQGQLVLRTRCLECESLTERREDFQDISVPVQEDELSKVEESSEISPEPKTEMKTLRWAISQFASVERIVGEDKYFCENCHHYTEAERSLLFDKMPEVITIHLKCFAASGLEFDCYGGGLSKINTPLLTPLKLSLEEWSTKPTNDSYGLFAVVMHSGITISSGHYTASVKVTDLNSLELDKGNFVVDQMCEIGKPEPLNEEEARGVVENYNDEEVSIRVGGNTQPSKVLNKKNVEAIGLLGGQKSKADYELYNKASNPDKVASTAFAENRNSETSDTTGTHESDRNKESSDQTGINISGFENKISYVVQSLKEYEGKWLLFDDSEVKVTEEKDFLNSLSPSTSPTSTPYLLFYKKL

Setting [6] is: measured here: cell count channel max response.
Where [7] appears, read: measured here: lipid channel max response.

Records with an inconclusive call do not appear. The source made the active and inactive calls. Unless noted, the call rests on the fitted dose curve; in most records, active means well fitted curve in the direction sought with a large enough effect; inconclusive means small, poorly fitted or top-dose-only effect, or another doubt; inactive means no such curve, though single readings can be large; an effect the other way counts as inactive or inconclusive.

Cytochrome P450 3A4 (Homo sapiens), sequence (P08684 whole entry, looked up): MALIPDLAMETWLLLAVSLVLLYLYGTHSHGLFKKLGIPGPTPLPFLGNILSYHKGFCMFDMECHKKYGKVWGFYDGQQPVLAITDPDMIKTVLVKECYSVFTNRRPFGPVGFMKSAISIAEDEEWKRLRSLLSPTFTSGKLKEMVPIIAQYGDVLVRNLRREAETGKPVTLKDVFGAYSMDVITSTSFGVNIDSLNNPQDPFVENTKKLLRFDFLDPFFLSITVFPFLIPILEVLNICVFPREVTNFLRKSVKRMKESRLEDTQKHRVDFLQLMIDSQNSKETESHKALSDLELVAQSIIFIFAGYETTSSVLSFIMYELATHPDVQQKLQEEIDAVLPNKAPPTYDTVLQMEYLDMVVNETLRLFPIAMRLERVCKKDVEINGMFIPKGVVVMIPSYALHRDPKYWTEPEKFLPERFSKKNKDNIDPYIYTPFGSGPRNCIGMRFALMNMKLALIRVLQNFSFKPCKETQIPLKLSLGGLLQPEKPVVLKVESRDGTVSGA

As to `CC(=O)Oc1ccc2c(c1)CCC1C2CC[C@@]2(C)C1CC(OC(C)=O)C2OC(C)=O` (stereo not given in full), the Potency result in assay [1], in assay [2], in assay [3] and in assay [5] was “inactive” each time. Besides, the activity change, negative = inhibition in assay [4] is 5.31% (inactive). The results for the max response in assay [4] (setting [6]) and in assay [4] (setting [7]) were 10.1% and 17.4%, respectively.

Consider `CC(=O)OCC1OC(n2c(Br)nc3c(=O)[nH]c(N)nc32)C(OC(C)=O)C1OC(C)=O` (stereo not given), for which the Potency entry in assay [1], in assay [2], in assay [3] and in assay [5] was “inactive” each time. The activity change, negative = inhibition in assay [4] is 1.02% (inactive). Moreover, the max response in assay [4] (setting [6]) was determined as 9.1%; in assay [4] (setting [7]), 10.5%.

For `CC(=O)OC/C=C(\C)CC/C=C(\C)CC/C=C(\C)CC/C=C(\C)CC/C=C(\C)CC/C=C(\C)CC/C=C(\C)CC/C=C(\C)CCC=C(C)C`, the Potency entry in assay [1], in assay [2], in assay [3] and in assay [5] was “inactive” throughout. Further, the activity change, negative = inhibition in assay [4] was 1.76% (inactive). Further, the max response amounted to 7.11% in assay [4] (setting [6]) and 8.78% in assay [4] (setting [7]).

Turning to `CC(=O)OC1CC(OC(C)=O)[C@]2(C)C(CC(=O)[C@]3(C)C2CC[C@@]2(C)C(c4ccoc4)OC(=O)C4O[C@@]423)C1(C)C` (stereo not given in full), the Potency in assay [1] is 20 µM (active). Further, the Potency result in assay [2], in assay [3] and in assay [5] was “inactive” in each case. Besides, the activity change, negative = inhibition in assay [4] is 4.36% (inactive). Also, the max response was 11.4% in assay [4] (setting [6]) and 20.9% in assay [4] (setting [7]).

As to `NCCC(=O)N[C@H](Cc1cnc[nH]1)C(=O)O`, the Potency result in assay [1], in assay [2], in assay [3] and in assay [5] was “inactive” each time. In assay [4], the activity change, negative = inhibition is 4.17% (inactive). Also, the max response in assay [4] (setting [6]) was 11.4%; in assay [4] (setting [7]) it was 10.9%.

Regarding `CN(C)C1C(=O)C(C(N)=O)=C(O)[C@@]2(O)C(=O)C3=C(O)c4c(O)ccc(Cl)c4C(O)[C@H]3C[C@@H]12` (stereo not given in full), the Potency result in assay [1], in assay [2], in assay [3] and in assay [5] was “inactive” each time. Further, the activity change, negative = inhibition in assay [4] is 5.54% (inactive). Also, the max response was found to be 25.6% in assay [4] (setting [6]) and 35.5% in assay [4] (setting [7]).

As for `O=C(O)C(O)[C@@](O)(Cc1ccc(O)cc1)C(=O)O` (stereo not given in full), the Potency result in assay [1], in assay [2], in assay [3] and in assay [5] was “inactive” in each case. In addition, in assay [4], the activity change, negative = inhibition was 5.41% (inactive). For the same compound, the max response in assay [4] (setting [6]) came out at 10.8%; in assay [4] (setting [7]), 18.1%.

Regarding `CCCCC(=O)Oc1ccccc1C(=O)O`, the Potency entry in assay [1], in assay [2], in assay [3] and in assay [5] was “inactive” throughout. Also, in assay [4], the activity change, negative = inhibition was -0.236% (inactive). Besides, the max response amounted to 5.62% in assay [4] (setting [6]) and 5.3% in assay [4] (setting [7]).

Turning to `OCC1O[C@@H](OC2C(O)C(CO)O[C@@]2(CO)O[C@@H]2OC(CO)C(O)C(O)C2O)C(O)C(O)C1O` (stereo not given in full), the Potency result in assay [1], in assay [2], in assay [3] and in assay [5] was “inactive” throughout. Moreover, the activity change, negative = inhibition in assay [4] was 4.82% (inactive). The max response in assay [4] (setting [6]) came out at 0.0409%; in assay [4] (setting [7]) it was 4.57%.

Consider `C[C@]12CCC3c4ccc(O)cc4CCC3C1CC(O)C2O` (stereo not given in full), for which the Potency result in assay [1], in assay [2], in assay [3] and in assay [5] was “inactive” in each case. Moreover, the activity change, negative = inhibition in assay [4] is -4.9% (inactive). The max response came to 6.91% in assay [4] (setting [6]) and 3.96% in assay [4] (setting [7]).

With `C=C(C)C1Cc2c(ccc(C(=O)O)c2O)O1` (stereo not given), the Potency result in assay [1], in assay [2], in assay [3] and in assay [5] was “inactive” each time. Further, the activity change, negative = inhibition in assay [4] is 5.26% (inactive). The max response came out at 17% in assay [4] (setting [6]) and 23.8% in assay [4] (setting [7]).

Consider `CC1(C)SC2C(NC(=O)C(NC(=O)N3CCNC3=O)c3ccccc3)C(=O)N2C1C(=O)O` (stereo not given), for which the Potency result in assay [1], in assay [2], in assay [3] and in assay [5] was “inactive” each time. Besides, in assay [4], the activity change, negative = inhibition was 8.06% (inactive). In addition, the max response was 17.4% in assay [4] (setting [6]) and 28.9% in assay [4] (setting [7]).

Consider `COc1cccc2c1CCC1=CC(=O)CC[C@@]12C`, for which the Potency entry in assay [1], in assay [2], in assay [3] and in assay [5] was “inactive” each time. Also, in assay [4], the activity change, negative = inhibition is 11.4% (inactive). Moreover, the results for the max response in assay [4] (setting [6]) and in assay [4] (setting [7]) were 2.03% and 15.6%, respectively.

In the case of `CC(=O)OCC(=O)[C@@]1(O)CCC2C3CCC4=CC(=O)CC[C@]4(C)C3C(O)C[C@]21C` (stereo not given in full), the Potency result in assay [1], in assay [2], in assay [3] and in assay [5] was “inactive” in each case. The activity change, negative = inhibition in assay [4] is 7.11% (inactive). Also, the max response in assay [4] (setting [6]) stood at 10.3%; in assay [4] (setting [7]), 18.3%.

Take `CC(=O)OC1CC(O)C(C)(C)C2CC(OC(C)=O)[C@]3(C)C(CC[C@@]4(C)C(c5ccoc5)OC(=O)C5OC534)[C@]12C` (stereo not given in full): the Potency in assay [1] is 2.51 µM (active). Moreover, the Potency entry in assay [2], in assay [3] and in assay [5] was “inactive” in each case. Further, the activity change, negative = inhibition in assay [4] is 4.32% (inactive). Besides, the max response amounted to 12.6% in assay [4] (setting [6]) and 20.3% in assay [4] (setting [7]).

As to `CC(C)=CC1C(C(=O)O)C1(C)C` (stereo not given), the Potency result in assay [1], in assay [2], in assay [3] and in assay [5] was “inactive” throughout. For the same compound, in assay [4], the activity change, negative = inhibition is 7.47% (inactive). Further, the results for the max response in assay [4] (setting [6]) and in assay [4] (setting [7]) were 18% and 29.9%, respectively.

As to `CC(=O)/C=C\C1[C@]2(C)CCCC(C)(C)C2CC[C@@]1(C)O` (stereo not given in full), the Potency entry in assay [1], in assay [2], in assay [3] and in assay [5] was “inactive” in each case. The activity change, negative = inhibition in assay [4] was 3.07% (inactive). Also, the max response is -10.9% in assay [4] (setting [6]) and -8.32% in assay [4] (setting [7]).

On to `O=c1[nH]c(=O)c2nc(Br)n(C3OC(CO)C(O)C3O)c2[nH]1` (stereo not given), for which the Potency result in assay [1], in assay [2], in assay [3] and in assay [5] was “inactive” each time. For the same compound, the activity change, negative = inhibition in assay [4] was 6.72% (inactive). In addition, the max response in assay [4] (setting [6]) stood at 5.7%; in assay [4] (setting [7]) it was 13%.

Consider `CCC(CCC(C)C1CCC2C3CC=C4CC(OC(C)=O)CC[C@@]4(C)C3CC[C@@]12C)C(C)C` (stereo not given in full), for which the Potency entry in assay [1], in assay [2], in assay [3] and in assay [5] was “inactive” in each case. Besides, in assay [4], the activity change, negative = inhibition is 5.75% (inactive). Moreover, the max response came to 28.8% in assay [4] (setting [6]) and 28.4% in assay [4] (setting [7]).

In the case of `Nc1ncnc2c1ncn2C1OC(COP(=O)(O)O)C(O)C1O` (stereo not given), the Potency entry in assay [1], in assay [2], in assay [3] and in assay [5] was “inactive” throughout. Moreover, in assay [4], the activity change, negative = inhibition was 5.46% (inactive). In addition, the max response was determined as 29.6% in assay [4] (setting [6]) and 41.9% in assay [4] (setting [7]).

For the compound `COc1ccc(-c2coc3c(OC)c(OC)cc(OC)c3c2=O)cc1`, the Potency entry in assay [1], in assay [2], in assay [3] and in assay [5] was “inactive” throughout. Also, in assay [4], the activity change, negative = inhibition was 12.7% (inactive). The max response in assay [4] (setting [6]) was determined as 16.4%; in assay [4] (setting [7]), 29.7%.

For `COc1ccc(C2CC(=O)c3c(O)cc(O[C@H]4OC(COC5OC(C)C(O)C(O)[C@@H]5O)C(O)C(O)C4O)cc3O2)cc1O` (stereo not given in full), the Potency result in assay [1], in assay [2], in assay [3] and in assay [5] was “inactive” throughout. Besides, the activity change, negative = inhibition in assay [4] was -1.5% (inactive). In addition, the max response is 1.58% in assay [4] (setting [6]) and -1.01% in assay [4] (setting [7]).

For the compound `CC(C)C(N)C(=O)NC(Cc1c[nH]c2ccccc12)C(=O)O` (stereo not given), the Potency result in assay [1], in assay [2], in assay [3] and in assay [5] was “inactive” each time. Further, the activity change, negative = inhibition in assay [4] is 7.82% (inactive). Also, the max response in assay [4] (setting [6]) stood at 15.4%; in assay [4] (setting [7]) it was 28.4%.

In the case of `C=C(C)C1(O)OC(=O)C=C1OC` (stereo not given), the Potency entry in assay [1], in assay [2], in assay [3] and in assay [5] was “inactive” in each case. In addition, the activity change, negative = inhibition in assay [4] is -0.62% (inactive). Also, the max response in assay [4] (setting [6]) was -1.24%; in assay [4] (setting [7]), -2.01%.

With `NC(CCC(=O)NC(CCSC(CC(=O)O)C(=O)O)C(=O)NCC(=O)O)C(=O)O` (stereo not given), the Potency entry in assay [1], in assay [2], in assay [3] and in assay [5] was “inactive” throughout. The activity change, negative = inhibition in assay [4] is 6.92% (inactive). In addition, the max response in assay [4] (setting [6]) amounted to 13.3%; in assay [4] (setting [7]), 21.2%.
